Inconclusive results are not listed. Active and inactive are the calls of the source. Calls follow the shape of the dose curve; as a rule, active = well fitted cell-killing curve with a large enough effect in the repeat runs; inconclusive = weak or mixed curves, or effect the other way; inactive = no such curve, though single readings can be large or run the other way.
Assay: qHTS assay to identify small molecule agonists of the estrogen receptor alpha (ER-alpha) signaling pathway in the presence of an antagonist - cell viability counter screen (AID 1259386);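 also: cells exposed to compounds for 22 h at 37 °C before the viability read; nearly all actives have a fitted effect of over 30% in size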
Details: VM7Luc4E2 viability, CellTiter-Fluor fluorescence, 22 h; series mostly up to 92.4 µM; activity change, negative = cytotoxicity: at the top concentration
Source text: National Center for Advancing Translational Sciences [NCATS]
NIH Chemical Genomics Center [NCGC]
U.S. Environmental Protection Agency [EPA]
National Institutes of Environmental Health Sciences [NIEHS]
National Toxicology Program [NTP]
U.S. Food and Drug Administration [FDA]
Estrogen receptor (ER), a member of nuclear hormone receptor plays an important role in development, metabolic homeostasis and reproduction. Two subtypes of ER, ER-alpha and ER-beta, have similar expression patterns with some uniqueness in both types. Endocrine disrupting chemicals (EDCs) and their interactions with steroid hormone receptors like ER causes disruption of normal endocrine function. Therefore, it is important to understand the effect of environmental chemicals in ER signaling pathway. For identifying ER agonists, VM7Luc4E2 cell line has been used in the current assay.
VM7Luc4E2 cell line (provided by Denison MS, University of California) endogenously expresses full-length ER-alpha and is stably transfected with a plasmid containing four estrogen responsive elements (ERE) upstream of a luciferase reporter gene. This current screening for measuring luciferase reporter gene activity using VM7Luc4E2 cells against Tox21 10K library collection is a confirmation study on agonist mode screening in presence of ER-antagonist (ICI-182,780) at 10.0nM final concentration. The cytotoxicity of the compounds was tested in parallel by measuring the cell viability using CellTiter-Fluor assay system (Promega, Madison, WI) in the same wells.
Tox21 Assay Protocol Summary:
VM7Luc4E2 cells were cultured in phenol red free assay medium containing 10% charcoal stripped FBS for 5 days prior to the assay. The cells were dispensed at 4,000 cells in 4uL of assay medium per well into white wall/solid-bottom 1536-well plates (Corning Life Sciences, Corning, NY) using a Multidrop Combi (Thermo Fisher Scientific Inc., Waltham, MA) dispenser. After the assay plates were incubated at 37C and 5% CO2 for 24hr, 1uL of 10.0nM (final concentration) ICI-182,780 or assay buffer was added using two separate tips of Flying Reagent Dispenser (FRD, Aurora Discovery, San Diego, CA). Then 23nL of compounds dissolved in DMSO at 15 concentrations and positive controls or DMSO only was transferred to the assay plates by a Pintool station (Wako, San Diego, CA). The assay plates were incubated at 37C and 5% CO2 for 22hr. After 21hr incubation at 37C, 1uL/well CellTiter-Fluor reagent (Promega Corporation, Madison, WI) was added to each well using FRD and after 1hr incubation at 37C and 5% CO2, the fluorescence signal was measured on ViewLux plate reader (PerkinElmer, Shelton, CT).
% is scaled to controls: 0 for no effect and ±100 for the full control effect; potency is read from the fitted curve at half-maximal effect.

Row | SMILES | activity change, negative = cytotoxicity | Potency
1 | COc1nn(C(=O)NS(=O)(=O)c2ccccc2OC(F)(F)F)c(=O)n1C | 1.43% (inactive) | 
2 | CCOP(=S)(OCC)SCSCC | 1.09% (inactive) | 
3 | CCC(COC(=O)c1cc(OC)c(OC)c(OC)c1)(c1ccccc1)N(C)C (stereo not given) | -7.18% [at 42.5 µM] (inactive) | 
4 | ClCc1cccc(Cl)c1 | -0.508% [at 42.5 µM] (inactive) | 
5 | C=CCC1([C@H](C)CCC)C(=O)NC(=O)NC1=O | -3.44% (inactive) | 
6 | CCOP(=S)(Oc1ccc([N+](=O)[O-])cc1)c1ccccc1 (stereo not given) | 8.39% (inactive) | 
7 | C/C=C/C=O | 1.17% (inactive) | 
8 | Nc1nc(N)nc(N)n1 | 1.62% (inactive) | 
9 | O=[N+]([O-])C(Br)(CO)CO | -6.25% (inactive) | 
10 | O=C(N[C@H](c1ccccc1)[C@@H]1CN2CCC1CC2)c1c(Cl)ccc(C(F)(F)F)c1Cl | 0.173% (inactive) | 
11 | CCOP(=O)(OCC)O/C(=C/Cl)c1ccc(Cl)cc1Cl | -0.379% (inactive) | 
12 | CC(=O)c1cc2c(cc1C)C(C)(C)C(C)CC2(C)C (stereo not given) | -4.85% (inactive) | 
13 | O=S(=O)(O)C(F)(F)C(F)(F)C(F)(F)C(F)(F)F | 0.973% (inactive) | 
14 | CC(C)N(CCC(C(N)=O)(c1ccccc1)c1ccccn1)C(C)C (stereo not given) | -5.15% [at 42.5 µM] (inactive) | 
15 | O=C1CN=C(c2ccccc2)c2cc(Cl)ccc2N1CC1CC1 | -3.9% (inactive) | 
16 | CCOS(C)(=O)=O | -5.56% (inactive) | 
17 | CCCCC(CC)COP(=O)(Oc1ccccc1)Oc1ccccc1 (stereo not given) | -1.21% (inactive) | 
18 | CCCCNP(N)(N)=S | -7.99% (inactive) | 
19 | c1ccc(CN2CCNCC2)cc1 | -8.15% [at 240 µM] (inactive) | 
20 | O=C(NC(=O)c1c(F)cccc1F)Nc1cc(Cl)c(Oc2ncc(C(F)(F)F)cc2Cl)c(Cl)c1 | -8.38% (inactive) | 

Row | SMILES | activity change, negative = cytotoxicity | Potency
21 | COP(=O)(OC)O/C(=C/Cl)c1cc(Cl)c(Cl)cc1Cl | -0.529% (inactive) | 
22 | COCC(C)N(C(=O)CCl)c1c(C)csc1C (stereo not given) | -5.67% (inactive) | 
23 | CC(C)(CCl)C(=O)Cl | -2.78% (inactive) | 
24 | O=C(CCl)c1ccc(Cl)cc1Cl |  | inactive
25 | O=[N+]([O-])c1ccccc1CCl | -0.66% (inactive) | 
26 | CC(C)=CCOc1c2occc2cc2ccc(=O)oc12 | 1.73% [at 42.5 µM] (inactive) | 
27 | CCC(Cl)CCl (stereo not given) | 0.795% (inactive) | 
28 | ClP(Cl)(Cl)(Cl)Cl | -1.76% (inactive) | 
29 | CCCN(CC1CC1)c1c([N+](=O)[O-])cc(C(F)(F)F)cc1[N+](=O)[O-] | -2.39% (inactive) | 
30 | O=S1(=O)OC(c2cc(Br)c(O)c(Br)c2)(c2cc(Br)c(O)c(Br)c2)c2ccccc21 |  | 22.3 µM (active)
31 | CC(Cl)C(C)Cl (stereo not given) | -0.99% (inactive) | 
32 | NC(=O)CI | 1.25% (inactive) | 
33 | CC1(C)CCC(Cc2ccc(Cl)cc2)C1(O)Cn1cncn1 (stereo not given) | 0.818% (inactive) | 
34 | CC(Cl)Cl | 0.475% (inactive) | 
35 | CS/C(C)=N/OC(=O)N(C)SN(C)C(=O)O/N=C(\C)SC | -2.7% (inactive) | 
36 | C=CC(=O)OCC(C)C | 1.49% (inactive) | 
37 | Clc1ccc(C(OCCN2CCCCC2)c2ccccc2)cc1 (stereo not given) | -11.2% [at 42.5 µM] (inactive) | 
38 | CCCCCCCCCCOC(=O)c1ccccc1C(=O)OCCCCCCCCCC | 0.0075% (inactive) | 
39 | O=C(CBr)Nc1ccc(Cl)cc1C(=O)c1ccccc1F | -9.09% [at 42.5 µM] (inactive) | 
40 | CCc1ccc(C(=O)NN(C(=O)c2cc(C)cc(C)c2)C(C)(C)C)cc1 |  | 5.45 µM (active)
